PubChem BioAssay AID624415 (National Center for Advancing Translational Sciences (NCATS), 2012)
In all, about 390,000 compounds went through this assay and about 60 (0.02%) were called active. Rule as the data show it: active = activity change below about -50%; inconclusive = between about -30% and that limit; inactive = weaker than that. This excerpt belongs to a sample that is enriched for actives.

molecular target: Mucolipin-1 (Homo sapiens) (UniProt Q9GZU1); assay: qHTS for Inhibitors of the Human Mucolipin Transient Receptor Potential 1 (TRPML1); conditions: TRPML1-inducible cells, Ca2+ dye fluorescence, FDSS; active compounds read low; inhibition of EC80 agonist-evoked calcium signal;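 also: stimulus is agonist 54-4 at its EC80 concentration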
Text: Mutations of human Mucolipin transient receptor potential 1 (TRPML1) cause type IV mucolipidosis (ML4), a devastating neurodegenerative disease in young children. […] Currently, there is no treatment for ML4. […] Under physiological conditions, TRPMLs regulate membrane trafficking by transducing information about PI(3,5)P2 levels into changes in juxtaorganellar Ca2+, thereby triggering membrane fusion/fission events in the late endocytic pathways (endolysosomal trafficking). In addition, TRPML1 mediates release of Fe2+ from late endosomes and lysosomes, which is essential for cellular iron metabolism. Thus, impaired ion (Ca2+ and Fe2+) homeostasis underlies lysosomal dysfunction and ML4 phenotypes. In ML4 cells, the problem is twofold. First, defective Ca2+-dependent membrane trafficking due to TRPML1-deficiency causes accumulation of lipids and other bio-materials in the lysosome. The second strike comes from the lysosomal iron overload (due to impairment of TRPML1's Fe2+ conductivity), which converts the accumulated materials into the nondegradable (resistant to lysosomal degradation) lipofuscin (also called aging pigment) in the lysosome. Lipofuscin accumulation dramatically compromises the functions of lysosomes.
Niemann-Pick type C (NPC) disease is another lysosome storage disease (LSD) with severe neurodegeneration during the childhood. Currently, there is no cure for NPC. […] Thus, TRPML1 is likely to be an essential regulator of lysosome ion homeostasis. We specifically hypothesize that stimulating TRPML1's Fe2+/Ca2+ channel activity in the lysosome using synthetic agonists can alleviate neurodegeneration associated with ML4 or NPC.
To this end, a high throughput screen was developed in a miniaturized format to screen against the Molecular Libraries Small Molecule Repository (MLSMR) to find small molecules that act either as inhibitors or agonist against the TRPML1 channel.
NIH Chemical Genomics Center [NCGC]
NIH Molecular Libraries Probe Centers Network [MLPCN]
Assay Submitter (PI): Haoxing Xu, University of Michigan Ann Arbor
TRPML1-DL cells are dissociated from flasks, counted and, brought up to a density of 500,000 cells per mL of media containing a 1X Tet inducer. Using a Multidrop Combi, 3 uL of this cell solution is dispensed to each well of a 1536 TC treated, black, clear bottom hi base plate for a final cell density of 1,500 cells per well. The assay plates are incubated overnight (approximately 16 hours) at 37 degrees C and 5% CO2. Using a Multidrop Combi, 2 uL of ABD Ca8 no wash dye plus quencher is added to each well. The assay plates incubate at room temperature in the dark for 45-90 minutes. The assay plate is read on the FDSS using the following protocol: 10 second baseline read, 23 nL of compounds and controls are added using 1536 pintool, agonist read for 110 seconds, 1 uL EC80 addition (4 uM final 54-4 diluted in media), antagonist read for 110 seconds.
% is scaled to controls: 0 for no effect and ±100 for the full control effect.

Mucolipin-1 (Homo sapiens), sequence (Q9GZU1 whole entry, looked up, the tested form may be a part): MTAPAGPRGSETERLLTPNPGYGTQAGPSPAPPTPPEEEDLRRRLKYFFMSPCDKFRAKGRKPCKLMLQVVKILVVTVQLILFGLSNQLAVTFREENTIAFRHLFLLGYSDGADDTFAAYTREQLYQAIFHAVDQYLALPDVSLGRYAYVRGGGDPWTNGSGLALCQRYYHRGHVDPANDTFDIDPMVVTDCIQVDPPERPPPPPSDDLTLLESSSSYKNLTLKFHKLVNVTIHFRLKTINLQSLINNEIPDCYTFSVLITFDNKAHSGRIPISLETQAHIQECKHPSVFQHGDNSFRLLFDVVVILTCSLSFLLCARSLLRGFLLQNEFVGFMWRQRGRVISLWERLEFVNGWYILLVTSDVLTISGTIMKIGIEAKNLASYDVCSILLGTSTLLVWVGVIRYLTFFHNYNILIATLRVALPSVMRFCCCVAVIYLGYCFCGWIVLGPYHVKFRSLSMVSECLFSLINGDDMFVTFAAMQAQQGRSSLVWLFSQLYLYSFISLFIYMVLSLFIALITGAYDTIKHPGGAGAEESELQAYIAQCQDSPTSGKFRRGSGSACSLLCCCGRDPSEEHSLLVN

Activity change, negative = inhibition, inactive:
CC(C)(C)n1ncc2c(=O)n(Cc3ccc(C(=O)c4ccccc4)cc3)cnc21 1.11%
O=C(Nc1cccc2cccnc12)C(F)(F)F -10.4%
CCOC(=O)c1ccc(NC(=O)C2CC(=O)N(c3ccc(C(C)C)cc3)C2)cc1 (centres undefined) -2.44%
COc1ccc(C2CC(=O)N(Cc3ccccc3C)c3c2c(C)nn3-c2nc(C)cc(C)n2)c(OC)c1 (centres undefined) 35.7%
Cn1c(=O)c2sccc2n2c(CCC(=O)NCc3ccccc3Cl)nnc12 2.41%
O=C(CN1CCN(Cc2ccc(Cl)cc2)C1=O)NCc1ccc(F)cc1 3.6%
O=C(Nc1nc2c(s1)CCCC2)c1ccccc1F 7.29%
O=C(COc1ccccc1)NCc1ccc2c(c1)CCN2C(=O)c1ccc(F)cc1 25.6%
O=C(Nc1ccc2nc(SCC(=O)N3CCCc4ccccc43)sc2c1)c1ccc(F)cc1 -5.54%
Cn1c(C(=O)N2CCC(C(=O)N3CCN(c4ccccc4)CC3)CC2)cc2sccc21 -0.29%
CCN(CC)CCNC(=O)c1cc2c(=O)oc3ccc(C)cc3c2s1 -8.55%
Cc1ccc(Cl)cc1-n1ncc2c(N3CCC(C(N)=O)CC3)ncnc21 0.447%
O=C(NCCC1=CCCCC1)c1ccc2c(c1)N(Cc1ccccc1F)C(=O)c1ccccc1S2(=O)=O 3.43%
CC(=O)Nc1ccc2nc(SCCOc3cc(C)cc(C)c3)sc2c1 -12.9%
Cn1nnc2c(N3CCN(c4ccccc4)CC3)ncnc21 -12.6%
Cc1ccccc1C(=O)NCc1nc(-c2ccc(Cl)cc2)no1 -1.57%
CCC1=Nc2cc(C(=O)NCC(C)c3ccccc3)ccc2Sc2ccc(C)cc21 (centres undefined) 12%
CCN(CC)CCNC(=O)CN1N=C(c2ccc(OC)cc2)CCC1=O -7.95%
O=C1CN(Cc2ccccc2)S(=O)(=O)c2ccccc21 2.64%
CCNS(=O)(=O)c1cc(-c2nnc(Nc3cccc(C(F)(F)F)c3)c3ccccc23)ccc1C -9.21%
COc1cc(OC)cc(C(=O)Nc2c(C(=O)Nc3ccc(F)cc3)oc3ccccc23)c1 -0.263%
Cc1ccc2nc(CN3CCN(S(=O)(=O)c4ccc(C)c(C)c4)CC3)oc2c1 -6.53%
CCN(CC)CCNC(=O)Cn1ncc2c3ccccc3n(Cc3ccccc3C)c2c1=O 1.87%
Cc1ccccc1C(=O)Nc1cc(C)c(O)c(-c2nc3ccccc3o2)c1 -18.1%
Cc1ccccc1NC(=O)Cn1c(=O)n(CCc2ccccc2)c(=O)c2ccccc21 -6.8%
CCc1nn(CC(=O)N2CCN(c3cccc(C(F)(F)F)c3)CC2)c(=O)c2cc3occc3n12 2.52%
COc1ccc(Nc2ncc3c(n2)CCN(C(=O)OC(C)(C)C)C3)cc1 -8.96%
CCOc1ccc(C2C(=O)N(C3CCCCC3)CC(=O)N2CCC2=CCCCC2)cc1OC (centres undefined) -3.98%
COc1ccc(S(=O)(=O)n2nc(C)c(S(=O)(=O)N3CCCCCC3)c2C)cc1 -9.9%
COc1ccc(C2/C=C\CN(Cc3ccco3)C(C)C(=O)N2Cc2ccc(F)cc2)cc1 (centres undefined) 19.9%
COc1ccc(Br)cc1C1C2C=CCC(C)C2C(=O)N1Cc1ccccc1 (centres undefined) 20.3%
Cc1cccc(C(=O)Nc2ccc(-c3nc4ncccc4o3)cc2C)c1 -6.3%
COc1cccc(CNC(=O)c2ccc3c(c2)N(Cc2ccc(C(F)(F)F)cc2)C(=O)c2ccccc2S3)c1OC 37.3%
COc1ccc(NC(=O)CSc2nc3ccccc3n2CC(=O)N2CCCCC2C)cc1 (centres undefined) 9.59%
Cc1c(C(=O)N2CCCC2)oc2c1-c1nn(CC(=O)NCc3ccc(OC(C)C)cc3)cc1CC2 30.2%
CN1CCN(C2(CNC(=O)COc3ccc(C(C)(C)C)cc3)CCCCC2)CC1 16.1%
COC(=O)CC1Oc2ccccc2-n2cc(-c3ccccc3)nc21 (centres undefined) 4.04%
CCN(CC)/[N+]([O-])=N/OCOC(=O)Cc1c(C)n(C(=O)c2ccc(Cl)cc2)c2ccc(OC)cc12 37.6%
O=C(O)c1ccc(Nc2nc(-c3ccccc3)c3cc(Br)ccc3n2)cc1 16.7%
O=C(NCCS(=O)(=O)N1CCN(c2ccc(F)cc2)CC1)c1ccccc1Br -27.6%
CCc1nc2onc(C)c2c(=O)n1CC(=O)O -8.95%
CCCn1c(=N)c(C(=O)NCc2ccccc2)cc2c(=O)n3cccc(C)c3nc21 -0.876%
O=C(CS(=O)(=O)c1cccc2nsnc12)N1CCN(c2cccc(Cl)c2)CC1 -7.54%
COc1ccccc1-c1nnc(C2CCN(C(=O)c3ccc(Cl)cc3)CC2)o1 -16.2%
COc1cccc2cc(-c3nc(Cl)c4c5c(sc4n3)CC(C)CC5)c(=O)oc12 (centres undefined) -7.72%
Cc1ccc(Nc2c(-c3ccc(N(C)C)cc3)nc3nc[nH]n23)cc1 -8.37%
COc1cccc(Cn2c(SCc3ccc(C(=O)N4CCCCC4)cc3)nc3ccncc32)c1 17.2%
COc1ccc(Cl)cc1S(=O)(=O)Nc1cccc(C(=O)O)c1 -0.499%
COc1ccc(C2=NC3(CCCCC3)N(CC(=O)Nc3ccc(C(C)C)cc3)C2=O)cc1 8.59%
COc1cc(NC(=O)Cn2nc(-c3ccc(C)c(C)c3)ccc2=O)cc(OC)c1 -17.3%
COc1ccc(CC(=O)N2CC(=O)Nc3ccc(Br)cc3C2c2ccc(F)cc2)cc1OC (centres undefined) 5.98%
Cc1ccc(OCC(=O)Nc2ccc(OCc3cc(=O)n4c(C)csc4n3)cc2)cc1C 21.1%
COc1ccccc1-c1ccnc2[nH]n(-c3ccccc3)c(=O)c12 -0.876%
Cc1ccc(Cl)cc1NC(=O)CSc1nc2ccccc2nc1Cc1ccccc1 5.62%
CSc1nc(=O)c2c(n1C)NC(=O)CC2c1ccccc1OC(C)C (centres undefined) -8.74%
COc1cccc(CNC(=O)CCc2nc(-c3ccc(C)cc3)no2)c1 15.3%
CC(C)c1ccc(NC(=O)c2ccc3c(O)c(S(=O)(=O)c4ccccc4)c(=O)[nH]c3c2)cc1 8.74%
CCc1ccc(CNC(=O)c2ccc(CS(=O)c3ccc(Br)cc3)o2)cc1 (centres undefined) 34.7%
Cn1cc(S(=O)(=O)N2CCCCCC2)cc1C(=O)N1CCN(c2ccc(F)cc2)CC1 -18.5%
CCCS(=O)(=O)c1c(Nc2ccccc2C)sc(C(=O)c2ccccc2)c1N 6.08%
COc1ccc(C2CC(O)(c3ccccc3)Oc3cc(C)cc(C)c32)cc1 (centres undefined) 9.65%
COc1ccc(NC(=O)c2ccc3nc(CCc4ccccc4)oc3c2)c(OC)c1 3.32%
COc1cccc(C(=O)NC2=NC(c3ccc(N(C)C)cc3)CC(=O)N2)c1 (centres undefined) 4.87%
Cc1nn(C(C)C(=O)NCCc2ccccc2)c(=O)c2c1sc1ccccc12 (centres undefined) -5.78%
O=C(NCc1ccc(F)cc1)c1ccc2nc(N3CCCCC3)sc2c1 -15.1%
C#CC(C)(CC)NC(=O)Cn1nnc(-c2ccc(OCc3c(F)cccc3Cl)cc2)n1 (centres undefined) -6.13%
Cc1ccc(C)c(Cn2c(CCCNC(=O)C3CCCCC3)nc3ccccc32)c1 22.7%
COc1cc(OC)c2c(c1C(CCN1CCCCC1)c1ccc(N(C)C)cc1)OC(=O)CC2c1ccc(N(C)C)cc1 (centres undefined) -9.58%
CCOC(=O)c1cccc(NS(=O)(=O)c2cn(C)c(C)n2)c1 9.58%
CCOc1ccc(CCNC(=O)c2cc3c(=O)n(C)c4ccccc4c3n2C)cc1 -10.6%
CNC(=O)[C@]1(C(F)(F)F)C[C@H](CCc2ccccc2)CCCO1 7.15%
Cc1ccc(CN(C(=O)c2ccccc2[N+](=O)[O-])c2ccccn2)cc1 3.72%
CCOC(=O)C1CCCN(Cc2nc(N)nc(Nc3ccc(C)cc3)n2)C1 (centres undefined) -0.383%
Cc1cc2c(cc3c(SCc4nc(-c5ccccc5)oc4C)nnc(C)n32)o1 11.7%
O=C(Nc1ccc(OC(F)(F)F)cc1)c1cc2c(=O)n3ccccc3nc2s1 9.57%
COC(=O)c1ccc(-c2nc3cc(NC(C)=O)ccc3o2)cc1 12.1%
C=COC(=O)N1CCN(/[N+]([O-])=N/Oc2ccc([N+](=O)[O-])cc2[N+](=O)[O-])CC1 5.96%
CCOC(=O)CSC1=Nc2ccccc2C2=NC(CCC(=O)NCc3ccc(F)cc3)C(=O)N12 (centres undefined) -10.5%
Cc1cc(C)cc(OCC(=O)Nc2c(C(=O)c3ccccc3)oc3ccccc23)c1 -3.38%
N#Cc1ccccc1Cn1cnc2nc3c(cc2c1=O)CCCC3 -15.7%
CC1CN(C(=O)N2CCC(C(=O)NCc3ccco3)CC2)c2cc(Cl)ccc2O1 (centres undefined) 31.2%
Cc1ccc(-c2cnc(C3CC3)o2)cc1S(=O)(=O)Nc1cccc(C)c1C 5.77%
Cc1ccccc1OCc1nc2c3cnn(-c4ccccc4F)c3ncn2n1 -5.46%
CCc1cc2c(-c3ccccc3)cc(=O)oc2c2c1OCN(Cc1ccc(C)cc1)C2 -21.9%
